From PubChem BioAssay AID504863 (Sanford-Burnham Center for Chemical Genomics, 2011) come the findings set out here.

A word on the inhibition: it is the relative decrease from the control value, in per cent.

The structures appear in SMILES notation. The list shows a part of the results. A number with no mark means an inactive call.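 How the source made its calls: active means inhibition averaging 50% or more, tested at 20 µM; inactive means the rest.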

The test system of the assay is diaphorase (Clostridium kluyveri). The assay is described as follows: diaphorase inhibitors and chemical oxidizers, confirmation, counter-screen for P. falciparum G6PD inhibitor project, biochemical, fluorescence intensity, 30 µM NADPH (AID 504863).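 Further: 0% = DMSO with enzyme and 100% = DMSO wells lacking diaphorase.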 The settings on record: Diaphorase/resazurin coupled assay, resorufin fluorescence, at 20 µM, active compounds read high.

Consider `O=C1NC(=O)N(c2ccccc2)C(=O)/C1=C/c1ccc([N+](=O)[O-])s1`, for which the inhibition was 20.5%.
